# Assay results reported in PubChem BioAssay (NCATS).
# Results filed as inconclusive are left out. A call without a number means that no potency is given here. Activity calls are given as the source filed them. The call rests on the fitted dose curve. Peptide text beside a SMILES is read from it.
# Test: S16 Schwann cell PMP22 intronic element beta-lactamase assay (AID 624044); further: nearly all actives have a fitted effect of over 15% in size
# Details: S16 rat Schwann cells, PMP22 element beta-lactamase FRET, 24 h; series mostly up to 17.1 µM
# Method in brief: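 Rat S16 Schwann cells with beta-Lac driven by a PMP22 intronic element, compound-treated 24 h at 37 °C. LiveBLAzer FRET B/G read: 460 nm normalized to potassium clavulanate vs DMSO; 535 nm FRET as viability; concentration-effect curves classified.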
# Potency means the concentration at half of the fitted maximal effect.
row,SMILES,Potency
1,C[C@]1(c2ccccc2)OC(C(=O)O)=CC1=O,inactive
2,OCC1OC([S-])[C@H](O)C(O)C1O.[Au+] (some centres not stated),inactive
3,COC(=O)N/N=C/C1=C[N+](=O)c2ccccc2[N+]1=O,inactive
4,CN1CC(=O)N=C1N,inactive
5,CNC1CC(N)[C@H](O)[C@@H](O[C@@H]2OC(CO)C3OC4(OC(C(N)CO)C(O)C(O)C4O)O[C@@H]3[C@H]2O)C1O (some centres not stated),inactive
6,COC1C=CO[C@@]2(C)Oc3c(C)c(O)c4c(O)c(c(C=NN5CCN(C)CC5)c(O)c4c3C2=O)NC(=O)/C(C)=C\C=CC(C)C(O)[C@@H](C)C(O)C(C)[C@H](OC(C)=O)C1C (some centres not stated),inactive
7,CC(=O)N[C@@H]1C(O)OC(CO)C(O)C1O (some centres not stated),inactive
8,CCC(CCC(C)C1CCC2C3CC=C4CC(O)CC[C@@]4(C)C3CC[C@@]12C)C(C)C (some centres not stated),inactive
9,O=C1OC(CO)C(O)C(O)C1O (configuration not stated),inactive
10,COc1ccc(CC(N)C(=O)NC2C(CO)OC(n3cnc4c(N(C)C)ncnc43)C2O)cc1 (configuration not stated),7.07 µM (active)
11,CCCC(=O)O[C@]1(C(=O)CO)CCC2[C@@H]3CCC4=CC(=O)CC[C@]4(C)C3C(O)C[C@]21C (some centres not stated),inactive
12,COC(=O)C(Cc1ccccc1)NC(=O)C(N)CC(=O)O (stereo not drawn) (H-Asp-Phe-OMe; configuration not given here),inactive
13,CC1(C)SC2C(N3C(=O)C(c4ccccc4)NC3(C)C)C(=O)N2C1C(=O)O (configuration not stated),inactive
14,CC(=O)N[C@H](CC(C)C)C(=O)O,inactive
15,CC(C)C1CCC(C(=O)NC(Cc2ccccc2)C(=O)O)CC1 (configuration not stated),inactive
16,COc1ccc2cc(C(C)CO)ccc2c1 (configuration not stated),inactive
17,COc1ccc2cc1Oc1ccc(cc1)CC1c3c(cc4c(c3Oc3cc5c(cc3OC)CCN(C)C5C2)OCO4)CCN1C (configuration not stated),inactive
18,CNC1C(OC2C(O[C@@H]3C(O)C(O)[C@@H](N=C(N)N)C(O)C3N=C(N)N)OC(C)[C@@]2(O)CO)OC(CO)C(O)C1O (some centres not stated),inactive
19,CC1C2CCC3C4CC=C5CC(N(C)C)CC[C@@]5(C)C4CC[C@@]32CN1C (some centres not stated),inactive
20,C[C@]12C=CC(=O)C=C1CCC1C2C(O)C[C@]2(C)C1CC[C@]2(O)C(=O)CO (some centres not stated),inactive
21,COc1ccc2c(c1)N(C[C@@H](C)CN(C)C)c1ccccc1S2,inactive
22,CCOC(=O)C1=CC(OC(CC)CC)C(NC(C)=O)C(N)C1 (configuration not stated),inactive
23,CN(C)CCc1c[nH]c2ccc(CC3COC(=O)N3)cc12 (configuration not stated),inactive
24,OCC1O[C@H](OC2C(CO)O[C@@](O)(CO)C2O)C(O)C(O)C1O (some centres not stated),inactive
25,CC1(C)OC2CO[C@]3(COS(N)(=O)=O)OC(C)(C)OC3C2O1 (some centres not stated),inactive
26,CC(=O)OC1CCC2C3CCc4cc(O)ccc4C3CCC12C (configuration not stated),inactive
27,CN(C)CCCOC1C(C(O)CO)OC2OC(C)(C)O[C@@H]21 (some centres not stated),inactive
